L3MBTL1 inh = inhibitors of human L3MBTL1. Q9Y468. AlphaScreen L3MBTL1–H3K9me1 peptide binding. Potency, µM (doses to about 57.1 µM), for inactives: at the top dose activity, negative = inhibition, most hits filed as inhibitors. hit rate 0.66% among 230,000. AID 485360; active = well fitted inhibition curve with a large enough effect; inconclusive = small, poorly fitted or top-dose-only effect; inactive = no such curve, though single readings can be large or run the other way; note: potency is the fitted concentration of half-maximal effect; nearly all actives have a fitted effect of over 60% in size
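AlphaScreen assay: L3MBTL1 (50 nM final) was preincubated 30 min at room temperature with biotinylated H3(1-15)K9me1 peptide (75 nM final), then 30 min with library compounds; streptavidin donor and nickel chelate acceptor beads (10 ug/mL final) added, 30 min dark.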
JMJD2E inh = blocks human JMJD2E demethylase activity. hit rate 1.6% among 230,000. JMJD2E catalytic domain, FDH-coupled NADH fluorescence (FDH is formaldehyde dehydrogenase). Potency, µM (titrated, usually from 57.1 µM), for inactives: top-dose activity change, negative = inhibition, actives largely listed as inhibitors; active = well fitted inhibition curve with a large enough effect, not every such curve was filed as active; inconclusive = small, poorly fitted or top-dose-only effect, or another doubt; inactive = no such curve, though single readings can be large or run the other way;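 note: potency is the fitted concentration of half-maximal effect; 0% = wells with enzyme and -100% = buffer wells without enzyme; nearly all actives have a fitted effect of over 50% in size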
Six1-Eya2 inh = Six1/Eya2 interaction inhibition; activity change, % (test concentration not listed); AlphaScreen GST-Six1/His-Eya2 binding, biochemical; hits give low values; Q15475+O00167; hit rate 0.56% among 360,000; AID 651725
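AlphaScreen with GST-Six1 and His-Eya2 (5X mix: 250 nM and 500 nM), glutathione donor and nickel acceptor beads; buffer 50 mM Tris pH 8.0, 300 mM NaCl, 1 mM TCEP; 1 h at 37 C in the dark.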
CtBP-E1A blk = blocks the CtBP interaction with E1A. activity change, % (concentration not given with the values). AlphaScreen GST-E1A/His-CtBP binding, 1536-well; hits give low values. hit rate 0.49% among 340,000. AID 651724
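AlphaScreen with 125 nM GST-E1A and 125 nM His-CtBP (5X stocks) in Tris pH 8.0, 300 mM NaCl, BSA, Tween 20, TCEP. Compounds preincubated 2 h at 37 deg C, then glutathione donor/nickel acceptor beads added for 1 h at 37 deg C in dark.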
* hit, by the source's call. Only a selection was taken, and hits are over-represented in it overall. Cut-off read from the data, not from the text of the source, unless noted: active = activity change below about -65%; inconclusive = mostly about -30% to -63%; inactive = weaker than that. Unless noted, % is set by controls: 0 for no effect and ±100 for the full control effect.

Results for CCN(CC)C(=O)C1=C(C)N(CCCOC)C(=O)C(CC(=O)NCCCN(C)C)C1 (stereo not drawn) ?
Six1-Eya2 inh: 9.5; CtBP-E1A blk: -5.9

Results for Cc1nc2ccccn2c1-c1csc(Nc2ccc(C(=O)O)cc2)n1 ?
Six1-Eya2 inh: -16.9; CtBP-E1A blk: -29.7

What do the screens show for `Cc1ccc(C)c(NC(=O)CSc2nc3nc(-c4cccs4)cc(C(F)(F)F)c3c(=O)[nH]2)c1`?
JMJD2E inh: inconclusive; Six1-Eya2 inh: -9.6; CtBP-E1A blk: -9.6

Results for C=CCN(CC=C)C(=S)Nc1ccc2nsnc2c1 ?
L3MBTL1 inh: 8.91µM*; JMJD2E inh: inconclusive; Six1-Eya2 inh: 12.4

How did O=C(O)CN1C(=O)/C(=C/c2ccc(N3CCCCC3)o2)SC1=S do in these assays?
L3MBTL1 inh: 31.6µM*; JMJD2E inh: 31.6µM*; Six1-Eya2 inh: inconclusive; CtBP-E1A blk: -3.1

Results for CN1/C(=C\C(=S)Nc2ccccc2)C(C)(C)c2ccccc21 ?
L3MBTL1 inh: -21.0%; JMJD2E inh: -7.5%; Six1-Eya2 inh: -27.7; CtBP-E1A blk: -22.3

Results for N#Cc1c(N)oc(-c2ccco2)c1-c1ccco1 ?
L3MBTL1 inh: -18.8%; JMJD2E inh: 1.58µM*; Six1-Eya2 inh: 0.0; CtBP-E1A blk: -15.7

Results for O=C(N/C(=C/c1ccc(Br)cc1)C(=O)N1CCOCC1)c1ccco1 ?
Six1-Eya2 inh: -1.8; CtBP-E1A blk: 3.2

How did CCN(CC)c1ccc(NC2=C(Cl)C(=O)c3ccccc3C2=O)cc1 do in these assays?
L3MBTL1 inh: inconclusive; JMJD2E inh: 7.08µM*; Six1-Eya2 inh: inconclusive; CtBP-E1A blk: inconclusive

What do the screens show for `COC(=O)c1c(NC(=O)C(C)C)sc(C(=O)N2CCOCC2)c1C`?
Six1-Eya2 inh: 8.4; CtBP-E1A blk: 11.4

What do the screens show for `c1ccc(-c2ccc(SCc3cccnc3)nn2)nc1`?
JMJD2E inh: inconclusive; Six1-Eya2 inh: -90.6*; CtBP-E1A blk: -88.9*

Results for CCN(C(=O)COC(=O)c1ccc(O)cc1)c1cccc2ccccc12 ?
L3MBTL1 inh: -11.6%; Six1-Eya2 inh: -29.2; CtBP-E1A blk: -6.0

Results for CC(C)(O)[C@@H]1CCC[N+]2(C)CCCC[C@H]12 (stereo partly drawn) ?
JMJD2E inh: -28.9%

What do the screens show for `O=C(NCc1ccccc1)c1c(O)c2ccccc2[nH]c1=O`?
L3MBTL1 inh: 2.4%; Six1-Eya2 inh: 0.9; CtBP-E1A blk: -3.6

Results for CSc1ccc(/C=N/Nc2cccc(C(=O)O)c2)cc1 ?
L3MBTL1 inh: 5.01µM*; JMJD2E inh: inconclusive; Six1-Eya2 inh: inconclusive; CtBP-E1A blk: -16.6

Results for Cc1cc(O)c(Oc2cc(C)cc(O)c2O)c(O)c1 ?
L3MBTL1 inh: -1.7%; JMJD2E inh: 12.6µM*; Six1-Eya2 inh: -15.9; CtBP-E1A blk: -0.7

What do the screens show for `CC(C)(C)C(=O)OCCNc1nc(-c2ccccc2)nc2ccccc12`?
L3MBTL1 inh: 10.3%; JMJD2E inh: -5.4%; Six1-Eya2 inh: 0.9; CtBP-E1A blk: 0.1

Results for O=C1CSC(=S)N1/N=C/c1ccc2c(c1)OCCO2 ?
Six1-Eya2 inh: -27.8; CtBP-E1A blk: -81.8*

How did CCCC1=NN2C(=N)/C(=C\c3cc(C)n(Cc4ccccc4)c3C)C(=O)N=C2S1 do in these assays?
L3MBTL1 inh: 1.4%; JMJD2E inh: inconclusive; Six1-Eya2 inh: 0.7

What do the screens show for `Cc1cc(C(=O)CN2C(=O)CN(C)C2=O)c(C)n1-c1cccc(S(=O)(=O)N2CCOCC2)c1`?
L3MBTL1 inh: 2.0%; JMJD2E inh: 7.3%; Six1-Eya2 inh: -1.6

What do the screens show for `COc1cc2c(cc1OC)-c1c(OC)c(OC)cc3ccnc(c13)C2=O`?
L3MBTL1 inh: 0.0%; JMJD2E inh: inconclusive; Six1-Eya2 inh: inconclusive; CtBP-E1A blk: -71.3*

What do the screens show for `c1ccc(CNc2oc(-c3ccccc3)nc2-c2ccccc2)cc1`?
JMJD2E inh: -10.4%

How did Nc1ncnc(N)c1N=Nc1ccccc1 do in these assays?
L3MBTL1 inh: -5.4%; Six1-Eya2 inh: -5.2; CtBP-E1A blk: -22.4

How did COc1ccc(CC(=O)Nc2ccc(-c3ccc4nnc(C)n4n3)cc2)cc1OC do in these assays?
L3MBTL1 inh: -3.0%; JMJD2E inh: inconclusive; Six1-Eya2 inh: -21.7; CtBP-E1A blk: -15.9

Results for O=C1NC(=S)S/C1=C\c1ccc(SCc2ccccc2)o1 ?
L3MBTL1 inh: 28.2µM*; JMJD2E inh: -0.7%; Six1-Eya2 inh: -23.7; CtBP-E1A blk: -17.0

Screening data as filed in PubChem.
